The structures appear in SMILES notation. Out of some 370,000 compounds screened, about 150 (0.041%) were called active. Another 14% or so got no clear call; they are omitted. The call rests on the fitted dose curve; in most records, active means well fitted inhibition curve with a large enough effect; inconclusive means small, poorly fitted or top-dose-only effect; inactive means flat fitted curve, though single readings scatter. Shown is part of a subset that was picked to be rich in actives. Entries that show only a call come without a potency.

Potency data for 47 molecules are collected here from PubChem BioAssay AID485294 (National Center for Advancing Translational Sciences (NCATS), 2010).
Potency means the concentration at half of the fitted maximal effect.

Beta-lactamase (Escherichia coli (strain K12)), sequence (P00811 whole entry, looked up): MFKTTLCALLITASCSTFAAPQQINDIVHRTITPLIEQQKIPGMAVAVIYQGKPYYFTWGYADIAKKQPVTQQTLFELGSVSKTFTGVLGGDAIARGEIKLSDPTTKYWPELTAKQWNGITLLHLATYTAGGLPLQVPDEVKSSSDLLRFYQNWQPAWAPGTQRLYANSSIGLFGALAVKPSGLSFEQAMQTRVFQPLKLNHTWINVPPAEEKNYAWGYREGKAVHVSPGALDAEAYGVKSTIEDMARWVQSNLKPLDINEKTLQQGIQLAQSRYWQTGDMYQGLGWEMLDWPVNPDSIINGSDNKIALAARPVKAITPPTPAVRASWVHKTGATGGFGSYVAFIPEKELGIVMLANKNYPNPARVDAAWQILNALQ

This test concerns the target Beta-lactamase (Escherichia coli (strain K12)) (UniProt P00811). Nature of the test: qHTS Inhibitors of AmpC Beta-Lactamase (assay with detergent). Further: nearly all actives have a fitted effect of over 25% in size. The conditions noted are these: AmpC hydrolysis of nitrocefin, absorbance 480 nm, 0.01% Triton; series mostly up to 114 µM. How it is done: NIH Molecular Libraries Probe Production Network [MLPCN] NIH Chemical Genomics Center [NCGC] Assay Provider: Professor Brian Shoichet, UCSF Assay Overview: This aggregation profiling approach exploits the sensitivity of aggregate formation to detergent. Inhibition of b-lactamase is measured in the presence and absence of 0.01% Triton X-100. This particular assay had the prescence of 0.01% Triton X-100. See Pubchem assay "Promiscuous and Specific Inhibitors of AmpC Beta-Lactamase (assay without detergent)" for related screen. Compounds that inhibit only in the absence of detergent are considered likely promiscuous aggregators. A screen of 1,030 compounds was performed in Brian Shoichet's lab in 96-well format. AmpC activity was measured by following the absorbance at 480 nm. Nitrocefin is a chromogenic substrate: while nitrocefin is yellow (lmax 390 nm), the product of its hydrolysis is red (lmax 486 nm, 17,000 M-1). AmpC beta lactamase was provided by Shoichet Lab, UCSF.
Buffer: 20 mM phosphate buffer, pH 7.0 Triton X-100: No Detergent screen: 0.0001%, Detergent screen: 0.01%. Reagents/Controls: Buffer in columns 3 and 4 as negative control (no enzyme). 5.3 nM AmpC in columns 1, 2, 5-48. Titration of UCSF compound 9 control (from 10 mM, then 1:2) pin-transferred to column 2. Column 1 is neutral (100% activity). Assay Steps: Six uL of reagents were dispensed to 1536-well Greiner black clear bottom plates. Compounds and controls (23 nL) were transferred via Kalypsys PinTool. The plates were incubated for 15 min at room temperature, and then 2 uL of 800 uM solution of nitrocefin was added to start the reaction. The plates were immediately transferred to and read every 20 seconds for 4 min on ViewLux (Perkin-Elmer) High-throughput CCD imager using 480 nm absorbance protocol. During dispense, reagent bottles were kept submerged into 4 deg C water bath. Keywords: NIH Roadmap, MLSCN, MLI, MLSMR, qHTS, NCGC, AmpC Beta-Lactamase, Aggregation
For orientation: In qHTS, concentration-response curves come from the screen itself.
As for `CCOC(=O)c1c(S(=O)(=O)N2CCC(C(=O)NCc3ccccc3OC)CC2)c(C)n(C)c1C`, the Potency entry is “inactive”. For the molecule `CCOC(=O)c1ccc(N2C(=O)c3[nH]nc(-c4ccccc4)c3C2c2ccc(C(C)C)cc2)cc1` (configuration not stated), the Potency result was “inactive”. As for `CC(C)c1ccc(C2CC(=O)N3CN(C4CCCCC4)CSC3=C2C#N)cc1` (configuration not stated), the entry is “inactive”. `COc1ccc2c(c1)c(=O)c(C(=O)c1ccccc1)cn2CC(=O)Nc1ccc2c(c1)OCCO2`: the Potency entry is “inactive”. As for `COc1ccc(-c2nnc(SCC(=O)Nc3ccccc3C)o2)cc1OC`, the entry is “inactive”; as for `CN1C(=O)/C(=C\c2cc(Br)cs2)c2ccccc21`, “inactive”; as for `CCC1=Nc2cc(C(=O)NCCCOC(C)C)ccc2Sc2ccc(C)cc21`, “inactive”. Consider `O=S(=O)(NCC(c1ccccc1)N1CCc2ccccc21)c1ccccc1` (configuration not stated), for which the Potency result is “inactive”. Take `COc1ccc(-c2nc3sc(CCNS(=O)(=O)c4ccc(F)c(C)c4)c(C)n3n2)cc1`: the Potency result was “inactive”. The entry for `CC1CCCN(S(=O)(=O)c2ccc3[nH]c(=O)cc(C(=O)NCCc4ccc(Cl)cc4)c3c2)C1` (configuration not stated) is “inactive”. On to `COc1ccccc1NC(=O)COC(=O)COc1ccccc1F`, for which the Potency result is “inactive”. Turning to `CCc1ccccc1NC(=O)Cn1c(=O)n(CC2CCC(C(=O)NCCc3ccccc3)CC2)c(=O)c2ccccc21` (configuration not stated), the Potency entry is “inactive”. As for `Cc1ccc(CNS(=O)(=O)c2ccc(-c3cc(C(F)(F)F)on3)s2)cc1`, the entry is “inactive”; as for `COc1ccc(Cl)cc1S(=O)(=O)N1CCC(c2ccncc2)CC1`, “inactive”.

As for `Cc1ccc2nc(COc3cccc(NC(=O)Nc4ccc(C)c(Cl)c4)c3)cc(=O)n2c1`, the Potency entry was “inactive”.

As to `Cc1c(C(=O)N2CCCC2)oc2c1-c1nn(CC(=O)NCc3ccc(OC(C)C)cc3)cc1CC2`, the Potency entry was “inactive”. The figure for `O=P(O)(CN1CCCCCC1)C1Cc2ccccc2C1` is 50.1 µM (active).

`COc1cc(NC(=O)Cn2c(=O)n(Cc3ccco3)c(=O)c3oc4ccccc4c32)cc(OC)c1`: the Potency entry is “inactive”.

Consider `CCCn1c(=N)c(C(=O)NCc2ccccc2)cc2c(=O)n3cccc(C)c3nc21`, for which the Potency entry is “inactive”.

On to `O=C(Nc1ccc(O)c(-c2nc3ccccc3o2)c1)c1ccc(-c2cccc(Cl)c2)o1`, for which the Potency entry was “inactive”. The entry for `CCC(=O)Nc1ccc2nc(SCC(=O)N3CCc4ccccc43)sc2c1` is “inactive”. The figure for `Nc1ccc2nc3c(=O)[nH]c(=S)[nH]c3nc2c1` is 50.1 µM (active); for `CC(C)c1ccc(NS(=O)(=O)c2ccc3[nH]cc(C(=O)NC4CCCC4)c(=O)c3c2)cc1` it is “inactive”. On to `O=C(Cn1c(=O)n(-c2ccc(F)cc2)c(=O)c2sccc21)Nc1cccc(C(F)(F)F)c1`, for which the Potency result was “inactive”. The entry for `COc1ccc(-c2cc(C(F)(F)F)nc(SCC(=O)N(C)Cc3ccccc3)n2)cc1OC` is “inactive”; for `CC1CCC(N2CC(=O)N(CCC3=CCCCC3)C(c3ccc(F)cc3)C2=O)CC1` (configuration not stated) it is “inactive”.

Consider `Fc1ccc(CSc2nc(NCc3ccccc3)c3ccccc3n2)cc1`, for which the Potency entry was “inactive”.

For the molecule `O=C(COc1ccccc1)NCc1ccc2c(c1)CCN2C(=O)c1ccc(F)cc1`, the Potency result is “inactive”. The figure for `Cc1ccccc1C(=O)OC1OC(=O)C(Cl)=C1Nc1ccccc1` (configuration not stated) is 14.1 µM (active); for `COc1ccc(-c2nc(C)c(CCNC(=O)c3ccc(C(F)(F)F)cc3)s2)cc1OC` it is “inactive”; for `O=P(O)(CN1CCCCC1)CN1CCCCC1` it is “inactive”. Regarding `Cc1ccc(OCCSc2nc(-c3cccs3)nc3cc(=O)[nH]n23)cc1Cl`, the Potency result was “inactive”.

As for `COCCCNC(=O)c1ccc(NC(=O)c2nsc3ccccc23)cc1`, the Potency result is “inactive”. With `O=C(O)c1ccc(CSc2nc3cccnc3n2Cc2cccc(F)c2)cc1`, the Potency entry is “inactive”. The entry for `O=C(CCc1ccccc1)NCc1ccc2c(c1)CCN2C(=O)c1ccccc1` is “inactive”. For the molecule `Cc1oc2ncn(CC(C)C)c(=O)c2c1C(=O)N1CCN(c2ccccc2F)CC1`, the Potency result was “inactive”. Take `COc1ccc(CCNC(=O)Cn2c(=O)cc(C(F)(F)F)c3c(C)nn(C)c32)c(OC)c1`: the Potency entry is “inactive”. As for `CSc1ccc(C2C(C(=O)Nc3ccccc3)=C(C)Nc3nc4ccccc4n32)cc1` (configuration not stated), the entry is “inactive”. On to `Cc1ccc(-c2cnc(NCc3ccc(C(C)C)cc3)n2C)cc1`, for which the Potency entry is “inactive”.

For the molecule `O=C(CSc1nnc(-c2ccccc2F)o1)Nc1cccc(C(F)(F)F)c1`, the Potency entry was “inactive”. As for `COC(=O)CN1C(=O)CSc2ccc(S(=O)(=O)Nc3cc(C)ccc3C)cc21`, the entry is “inactive”; as for `Cc1oc2ncnc(N3CCOCC3)c2c1C(=O)NCCc1ccccc1`, “inactive”.

As for `CCCNC(=O)CCC(=O)N1Cc2ccccc2Oc2ncccc21`, the Potency result was “inactive”. Consider `N#Cc1cccc(CN2CCC(=O)N(CCO)CC2)c1`, for which the Potency result is “inactive”. The entry for `CCOC(=O)c1ccc(N2C(=O)c3n[nH]c(C)c3C2c2ccc(O)c(OC)c2)cc1` (configuration not stated) is “inactive”; for `CCOc1ccc(-c2cc3nc(C4CCN(C(=O)OC(C)(C)C)CC4)c(C(=O)Nc4ccc(C(=O)OC)cc4)cn3n2)cc1` it is “inactive”. The entry for `O=C(CN1CCCC1)N1CCN(c2ccccc2)CC1` is “inactive”.
